# RECQ1 helicase – qHTS Assay for Inhibitors of RecQ-Like Dna Helicase 1 (RECQ1); ATP-dependent DNA helicase Q1 (Homo sapiens), P46063; RECQ1 DNA unwinding, red fluorescence kinetic read; Potency, µM (doses to about 57.3 µM), for inactives: top-dose activity, negative = inhibition, hits mostly inhibitors; hit rate 0.54% among 240,000; AID 2549, 2010;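 note: potency is the fitted concentration of half-maximal effect; plate controls were vehicle for no effect and no enzyme for full effect; nearly all actives have a fitted effect of over 30% in size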
#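 50 nM RECQ1T1 preincubated 15 min with compound in Tris pH 8.0 buffer with MgCl2, DTT, Tween-20 and 2.5 ug/ml poly(dI-dC); started with 200 nM TAMRA/BHQ-2 forked duplex and 2 mM ATP. Unwinding read as fluorescence (525/598 nm), two reads 2 h apart.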
# BLM inh – qHTS Assay for Inhibitors of Bloom's syndrome helicase (BLM) | recombinant BLM DNA unwinding, fluorescence dequenching | Potency, µM (titrated, usually from 56.1 µM), without a hit: at the top dose activity change, negative = inhibition, hits mostly inhibitors | hit rate 0.2% among 350,000 | AID 2528, 2010;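 note: potency is the fitted concentration of half-maximal effect; plate controls were vehicle for no effect and no enzyme for full effect; nearly all actives have a fitted effect of over 35% in size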
# FEN1 inhibitor – qHTS Assay for the Inhibitors of Human Flap endonuclease 1 (FEN1) | Recombinant FEN1 flap cleavage, fluorescence, 15 min | P39748 | Potency, µM (top dose mostly 114 µM), for inactives: at the highest dose activity change, negative = inhibition, hits mostly inhibitors | hit rate 0.35% among 390,000; note: potency is the fitted concentration of half-maximal effect; nearly all actives have a fitted effect of over 65% in size
#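 Enzyme 10 nM, 15 min RT preincubation with compound; start with substrate 50 nM final; reads at 0 and 15 min; qHTS titration, four-parameter Hill fit.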
# PI5P4Ka inh – qHTS for Inhibitors of phosphatidylinositol 5-phosphate 4-kinase (PI5P4K); max response, %; PI5P4Kalpha enzyme, ADP-Glo luminescence, 60 min; stronger effect = lower value; Phosphatidylinositol 5-phosphate 4-kinase type-2 alpha (Homo sapiens), P48426; hit rate 1.2% among 330,000; active = max response of -50% or lower; inconclusive = between -30% and -50%; inactive = -30% or higher; note: value at the top dose of about 77 µM
# Target sequence (P48426 whole entry, looked up): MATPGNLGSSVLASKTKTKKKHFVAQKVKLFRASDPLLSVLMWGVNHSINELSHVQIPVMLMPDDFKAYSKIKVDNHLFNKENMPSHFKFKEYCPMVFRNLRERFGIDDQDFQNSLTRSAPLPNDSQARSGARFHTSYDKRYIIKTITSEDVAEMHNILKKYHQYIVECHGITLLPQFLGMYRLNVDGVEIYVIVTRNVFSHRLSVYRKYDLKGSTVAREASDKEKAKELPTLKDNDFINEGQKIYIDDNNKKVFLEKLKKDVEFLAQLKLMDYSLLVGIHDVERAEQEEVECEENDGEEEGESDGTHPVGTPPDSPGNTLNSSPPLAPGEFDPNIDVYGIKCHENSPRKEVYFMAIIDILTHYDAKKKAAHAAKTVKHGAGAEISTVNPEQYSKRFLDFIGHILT
#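 qHTS, 1536-well: enzyme/substrate mix, compound by pin tool, 5 microM ATP final; RT 60 min; ADP-Glo reagents 1 (45 min) then 2 (30 min); luminescence.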
# WRN inhibitor – qHTS for Inhibitors of WRN Helicase. WRN helicase unwinding, fluorescent forked duplex, kinetic. Potency, µM (doses to about 114 µM), for inactives: top-dose activity change, negative = inhibition, most hits filed as inhibitors. hit rate 0.46% among 360,000. AID 651768, 2012; note: potency is the fitted concentration of half-maximal effect; nearly all actives have a fitted effect of over 55% in size
#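 WRN at 20 nM final preincubated with compound 15 min at room temperature; reaction started with 100 nM fluorophore/quencher forked duplex oligonucleotide and 2 mM ATP final. Unwinding followed kinetically by red fluorescence (ex 525, em 598 nm).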
# APEX1 inh – qHTS Assay for Inhibitors of the Human Apurinic/apyrimidinic Endonuclease 1 (APE1); recombinant APE1, TAMRA/BHQ-2 abasic DNA cleavage fluorescence; Potency, µM (series often up to 65.8 µM), without a hit: at the highest dose activity change, negative = inhibition, actives largely listed as inhibitors; AID 2517, 2012; DNA repair nuclease/redox regulator APEX1 (Homo sapiens), P27695; hit rate 0.35% among 350,000;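 note: potency is the fitted concentration of half-maximal effect; plate controls were vehicle for no effect and reference inhibitor for full effect; nearly all actives have a fitted effect of over 55% in size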
# Target sequence (P27695 whole entry, looked up): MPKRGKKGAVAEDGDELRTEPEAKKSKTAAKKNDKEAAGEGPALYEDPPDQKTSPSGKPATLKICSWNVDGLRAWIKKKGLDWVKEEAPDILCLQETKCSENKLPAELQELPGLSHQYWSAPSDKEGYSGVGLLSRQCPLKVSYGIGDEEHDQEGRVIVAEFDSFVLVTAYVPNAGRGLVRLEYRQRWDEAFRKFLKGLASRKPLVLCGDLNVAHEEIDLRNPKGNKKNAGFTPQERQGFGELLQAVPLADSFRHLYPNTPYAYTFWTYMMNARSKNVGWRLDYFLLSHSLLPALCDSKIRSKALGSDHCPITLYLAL
#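 Step 1: APE1 (0.75 nM) with compound, 15 min RT. Step 2: add 50 nM fluorophore/quencher THF duplex. Step 3: three fluorescence reads 60 s apart (525/598 nm); read 3 minus read 1 = reaction progress.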
# Starred values were filed as active, the others as inactive; i = inactive; ? = inconclusive; / = not tested or not shown; ! = not active in a repeat; [ ] = dose if it differs, or a comment. Sampled rows, rich in hits. Any-hit rate of the full collection: about 1.5%. Unless noted, calls come from the whole dose curve; as a rule, active = well fitted curve in the direction sought with a large enough effect; inconclusive = small, poorly fitted or top-dose-only effect, or another doubt; inactive = no such curve, though single readings can be large; an effect the other way counts as inactive or inconclusive. Unless noted, % is set by controls: 0 for no effect and ±100 for the full control effect.
SMILES,RECQ1 helicase,BLM inh,FEN1 inhibitor,PI5P4Ka inh,WRN inhibitor,APEX1 inh
C/C(=C/CCC(C)[C@H]1CC[C@@]2(C)C3=C(CC[C@]12C)[C@@]1(C)CCC(=O)C(C)(C)[C@@H]1CC3)C(=O)O (some centres not stated),-4.3%,25.1µM*,50.1µM*,-0.3,79.4µM*,3.9%
CCN1CC2(OC(=O)c3ccccc3NC(C)=O)CCC(OC)[C@]34C1[C@H](CC23)[C@@]1(O)C[C@H](OC)[C@H]2CC4C1(O)[C@H]2OC (some centres not stated),-6.3%,-8.0%,/,/,/,-2.6%
COc1ccc(N2C(=O)NC(=O)/C(=C/c3ccc(N4CCOCC4)cc3)C2=O)cc1,i,-6.1%,/,/,/,-2.3%
C=CCN1C(=O)NC(=O)/C(=C/c2cc3c4c(c2)CCCN4CCC3)C1=O,31.6µM*,?,-9.0%,?,-28.7%,?
C=CCN1C(=O)NC(=O)/C(=C/c2cnc(SC)nc2)C1=O,i,0.2%,-0.7%,-57.2*,?,-2.9%
CC(=O)OCC1=C(C(=O)O)N2C(=O)[C@@H](NC(=O)CCC[C@@H](N)C(=O)O)[C@H]2SC1,/,/,-4.0%[57.1 µM],/,/,/
CCOc1ccc2nc(N=Nc3c(O)[nH]c(=O)[nH]c3=O)sc2c1,12.7%,0.9%,10.2%,-86.4*,1.7%,0.6%
Nc1ccc([N+](=O)[O-])cc1[N+](=O)[O-],-4.5%,/,/,/,/,-1.5%
O=C1NC(=O)N(c2ccccc2)C(=O)/C1=C/c1coc2ccc(O)cc2c1=O,2.2%,-11.3%,-1.8%,-66.0*,?,3.9%
FC(Cl)(Cl)Cl,-17.3%,/,/,/,/,13.4%
O=C1NC(=O)C(=Cc2ccc(Cl)cc2)C(=O)N1,/,/,/,?,-31.7%,/
CC(C)C[C@H]1CNC(=S)N1CC1CCN(CC2CCC(C(C)(C)C)CC2)CC1 (some centres not stated),/,/,?,-16.7,2.7%,/
O=C1NC(=S)NC(=O)C1=Cc1ccc2c(c1)CCN2CCCCl,?,15.8µM*,?,-92.3*,56.2µM*,17.8µM*
CC(=O)O[C@H]1C(=O)[C@@]2(C)C([C@H](OC(=O)c3ccccc3)[C@]3(O)C[C@H](OC(=O)[C@H](O)[C@@H](NC(=O)c4ccccc4)c4ccccc4)C(C)=C1C3(C)C)[C@]1(OC(C)=O)CO[C@@H]1C[C@@H]2OC(=O)[C@H](C)NC(=O)c1ccc(-c2c3ccc(=O)cc-3oc3cc(O)ccc23)c(C(=O)O)c1 (some centres not stated),3.16µM*,3.16µM*,/,/,/,3.16µM*
O=C1NC(=O)N(Cc2ccccc2)C(=O)/C1=C/c1cnn(-c2ccccc2)c1,0.9%,-3.2%,/,/,/,-1.4%
C=C(Cl)Cl,-2.9%,/,/,/,/,1.6%
CC(C)CCCC(C)C1CCC2C3CC(=O)[C@H]4CC(O)CC[C@]4(C)C3CC[C@@]12C (some centres not stated),-9.8%,-11.1%,/,/,/,12.5%
CC[C@H](C)/C=C(C)/C=C/C1=CC2=C(Cl)C(=O)[C@](C)(OC(C)=O)C(=O)C2=CO1,/,/,?,-104.3*,50.1µM*,-4.2%
O=C1NC(=O)C(=Cc2ccc(N3CCN(C(=O)c4ccccc4)CC3)c([N+](=O)[O-])c2)C(=O)N1,0.4%,4.0%,-24.1%,-61.9*,?,8.1%
COc1ccc(/C=C2/C(=O)NC(=O)N(c3ccccc3)C2=O)cc1CN1C(=O)c2ccccc2C1=O,3.1%,-3.0%,?,-53.3*,-7.9%,4.8%
CCOC(=O)c1sc(N=Nc2c(O)[nH]c(=O)[nH]c2=O)c(C(=O)OCC)c1C,-1.4%,-5.1%,/,/,/,9.4%
CCBr,-1.0%,/,/,/,/,4.5%
Cc1ccc(C2N3CCCN23)cc1 (configuration not stated),i,-2.0%,-3.0%,-1.3,4.9%,1.2%
COCCN1C(=O)NC(=O)/C(=C\c2ccc(F)cc2)C1=O,i,-2.2%,15.8%,-24.0,8.3%,?
O=C1NC(=O)C(=Cc2cc([N+](=O)[O-])ccc2N2CCCCC2)C(=O)N1,5.4%,-1.1%,-12.0%,2.4,-11.5%,16.6%
SMILES,RECQ1 helicase,BLM inh,FEN1 inhibitor,PI5P4Ka inh,WRN inhibitor,APEX1 inh
Brc1cccc(-c2ccccc2)c1,-1.1%,/,/,/,/,0.5%
COc1ccc(CN2C(=O)NC(=O)/C(=C\c3cc(OC)c(OC)c(OC)c3)C2=O)cc1,-17.1%,-4.3%,-0.6%,?,50.1µM*,7.1%
COc1cc(/C=C2/C(=O)NC(=O)N(c3ccccc3)C2=O)ccc1O,-5.6%,-11.5%,3.1%,-58.9*,?,-6.1%
CCCCCCCCCCCCCCCC[n+]1ccccc1,8.7%,95.5%,79.4µM*,-13.2,-3.2%,-1.5%
CCOc1cc(/C=C2/C(=O)NC(=O)N(c3ccc(CC)cc3)C2=O)ccc1OC(=O)c1cccs1,i,-1.2%,-0.5%,-69.9*,50.1µM*,-2.2%
O=C1NC(=O)N(c2ccc(F)cc2)C(=O)/C1=C/c1ccc(N2CCOCC2)cc1,i,-11.1%,1.3%,-19.6,-32.9%,0.4%
O=C(O)c1cccc2c1NC(C(=O)O)C1CC(Sc3ccccc3[N+](=O)[O-])C(Cl)C21 (configuration not stated),2.9%,?,44.7µM*,-67.4*,31.6µM*,2.9%
CCOc1ccc2nc(N=Nc3c(O)[nH]c(=S)[nH]c3=O)sc2c1,-11.4%,-9.0%,?,-79.8*,-24.9%,?
Cc1ccc(N2C(=O)/C(=C/c3ccc(CN(CCC#N)S(C)(=O)=O)o3)C(=O)NC2=S)cc1,?,-6.5%,35.5µM*,-70.9*,50.1µM*,?
ClC(Cl)=C(Cl)Cl,2.6%,/,/,/,/,5.0%
COc1cc(C=C2C(=O)NC(=O)NC2=O)ccc1OCc1ccc([N+](=O)[O-])cc1,-0.4%,2.6%,-8.3%,?,44.7µM*,-6.6%
C/C(=N\Nc1cccc2ccccc12)c1c(O)n(Cc2ccccc2)c(=O)[nH]c1=O,-26.0%,-9.3%,23.8%,-54.5*,-31.0%,-2.7%
CN(C)c1ccc(/C=C2\C(=O)NC(=O)N(CCc3ccc(F)cc3)C2=O)cc1,i,-3.9%,-5.5%,-82.2*,?,1.1%
COc1cccc(N2C(=O)/C(=C/c3ccc(C)o3)C(=O)NC2=S)c1,/,-13.1%,?,-58.7*,?,33.9%

# Bioassay records: PubChem, National Center for Advancing Translational Sciences (NCATS)
